Cruzain inh Det = qHTS Assay for Promiscuous and Specific Inhibitors of Cruzain (with detergent). Cruzipain (Trypanosoma cruzi), P25779. purified cruzain, Z-FR-AMC fluorescence, 0.01% Triton. Potency, µM, for the others: max response, negative = inhibition, most hits filed as inhibitors. 200,000 tested, 0.43% active;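 also: plate controls were neutral wells for no effect and buffer without enzyme for full effect; nearly all actives have a fitted effect of over 40% in size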
Target sequence (P25779 123-467 limits assumed): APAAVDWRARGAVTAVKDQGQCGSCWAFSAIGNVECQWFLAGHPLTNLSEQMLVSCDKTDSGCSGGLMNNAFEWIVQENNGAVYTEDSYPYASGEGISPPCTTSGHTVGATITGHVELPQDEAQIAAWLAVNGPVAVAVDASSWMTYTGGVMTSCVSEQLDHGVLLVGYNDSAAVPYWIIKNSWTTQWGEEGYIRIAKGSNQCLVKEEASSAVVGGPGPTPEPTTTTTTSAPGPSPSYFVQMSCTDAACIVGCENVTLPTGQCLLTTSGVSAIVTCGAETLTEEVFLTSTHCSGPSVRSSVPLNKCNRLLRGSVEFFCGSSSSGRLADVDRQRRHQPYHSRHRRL
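Purified cruzain (1.5 nM final) was preincubated with compounds for 15 min at room temperature in 100 mM sodium acetate pH 5.5, 5 mM DTT, 0.01% Triton X-100. Reaction started with 2 uM Z-FR-AMC; AMC fluorescence change over 60 s gave activity.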
Cruzain noTriton = qHTS Assay for Promiscuous and Specific Inhibitors of Cruzain (without detergent). purified cruzain, Z-FR-AMC fluorescence, no detergent. Potency, µM, without a hit: max response, negative = inhibition, actives largely listed as inhibitors. 200,000 tested, 2.3% active;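 also: plate controls were enzyme without inhibitor for no effect and buffer without enzyme for full effect; nearly all actives have a fitted effect of over 40% in size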
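Purified cruzain at 1.5 nM, pre-incubated 15 min with compound at room temperature in 100 mM sodium acetate pH 5.5, 5 mM DTT, 0.00005% Triton X-100. Reaction started with 2 uM Z-FR-AMC; AMC fluorescence increase over 60 s gives rate.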
* marks the source's active call; other numbers are inactive results; ? = inconclusive; ! = repeats disagree. Sampled rows, rich in hits. Any-hit rate of the full collection: about 2.4%. Calls follow the shape of the dose curve; as a rule, active = well fitted curve in the direction sought with a large enough effect; inconclusive = small, poorly fitted or top-dose-only effect, or another doubt; inactive = no such curve, though single readings can be large; an effect the other way counts as inactive or inconclusive. Potency is read from the fitted curve at half-maximal effect.

SMILES	Cruzain inh Det	Cruzain noTriton
Cc1cc(C(=O)Nc2nc(C)c(C(=O)N(C)C)s2)ccc1[N+](=O)[O-]	-4.4%	-4.5%
Cc1cccc(NC(=O)/C(=C\c2ccc([N+](=O)[O-])o2)NC(=O)c2ccc(Cl)cc2)c1	-2.8%	-20.1%
O=C(CSc1nc2c(sc3ccccc32)c(=O)n1-c1ccccc1)NCc1ccco1	-13.8%	?
CCn1c(=O)c(C(=O)NNS(=O)(=O)c2ccc(C)cc2)c(O)c2ccccc21	-7.1%	-0.3%
CC(C)n1c(=O)c2oc3ccccc3c2n(CC(=O)Nc2ccccc2Cl)c1=O	-1.8%	-0.2%
CC(C)c1ccc(NC(=O)Cn2nnc(C(=O)NCc3ccc(Cl)cc3)c2N)cc1	-0.5%	7.94µM*
CCN(CC)S(=O)(=O)c1ccc(N2CCCCC2)c(NC(=O)/C(C#N)=C/c2ccc(OC)cc2)c1	-6.7%	10µM*
[O-]/C(=C(\C(=S)Nc1cccc2ccccc12)[n+]1ccccc1)c1ccc2c(c1)OCCO2	-5.6%	12.6µM*
CCOc1ccc(S(=O)(=O)N(CC(=O)Nc2ccc3c(c2)OCO3)c2ccc(C)cc2)cc1	-7.6%	1.4%
COc1ccc(C(=O)Nc2ccc(NC(=O)c3cccs3)cc2)cc1[N+](=O)[O-]	2.7%	-15.7%
COc1cccc(CNC(=O)C(Cc2ccccc2)NS(=O)(=O)c2ccc3c(c2)oc(=O)n3C)c1 (stereo not drawn)	-0.6%	-7.3%
COc1ccc(Oc2ncc3nc(-c4cccs4)c(=O)n(Cc4cccc(OC)c4)c3n2)cc1	2.4%	12.6µM*
COc1ccc(C(CC(=O)Nc2ccc(Br)cn2)N2Cc3ccccc3C2=O)cc1 (stereo not drawn)	-5.5%	7.9%
COc1ccccc1Nc1nc(-c2cccc(N3C(=O)c4ccccc4C3=O)c2)cs1	-3.0%	7.94µM*
O=C(CSc1nc2c(oc3ccccc32)c(=O)n1-c1ccccc1F)Nc1ccccc1	-1.3%	-25.2%
Cc1cccc(NC(=O)Nc2cccs2)c1C	-7.6%	-10.3%
CCCn1c(=O)c2sccc2n2c(CCCC(=O)Nc3ccc(C)c(F)c3)nnc12	0.9%	-0.6%
COC(=O)c1ccc(CS(=O)(=O)c2ccccc2C)o1	2.8%	15.8µM*
COc1ccc(S(=O)(=O)Nc2ccc(-c3cn4c(C)csc4n3)cc2)cc1	-3.6%	25.1µM*
O=C(NCc1ccccc1)C(=O)Nc1c2c(nn1-c1ccc(F)cc1)CSC2	-0.5%	20µM*
Cc1cccc(Cn2c(=O)n(Cc3ccc4c(c3)OCO4)c(=O)c3oc4ccccc4c32)c1	0.4%	6.0%
O=C(Nc1ccc(F)cc1)c1oc2ccccc2c1NC(=O)C1CCCCC1	-9.9%	4.0%
Cc1cc2cc(CNC(=O)c3cc4ccccc4o3)ccc2n1C	-3.7%	25.1µM*
CN(C)Cc1cc(Cl)c(O)c(CN(C)C)c1	3.8%	-1.3%
O=C1c2ccccc2C(=O)N1c1ccc(-c2nc3ccccc3o2)cc1	3.7%	4.9%
SMILES	Cruzain inh Det	Cruzain noTriton
Cc1cc(NC(=O)CCCN2C(=O)/C(=C/c3cccs3)SC2=S)no1	-4.9%	?
C=C(C)CSc1nc2sc3c(c2c(=O)n1-c1ccccc1)CC(C(C)C)OC3 (stereo not drawn)	0.2%	-11.8%
Cc1ccc(Cl)cc1NC(=O)CCc1c(C)nc2c3cccnc3nn2c1C	-3.0%	-2.7%
COc1cc2c(cc1NC(=O)/C=C/c1ccccc1)oc1ccccc12	0.5%	?
COc1ccc(C(=S)N2CCNCC2)cc1	-5.3%	-3.8%
COc1ccc(C2=C(C)C(=NCCCN3CCN(c4cc(C)ccc4C)CC3)NS2(=O)=O)cc1	-4.5%	-22.1%
Cc1nc(NC2CCCCC2)c2nc(-c3ccccc3)n(CCN(C)C)c2n1	-3.5%	-1.1%
O=C(COc1ccccc1Cl)Nc1ccc2nc(SCC(=O)N3CCOCC3)sc2c1	-2.9%	-1.9%
CCc1nnc(NS(=O)(=O)c2ccc(NC(=S)NC(=O)/C=C/c3ccccc3)cc2)s1	25.1µM*	0.7%
C=C1CCC(=O)C(C)CCC2C1CC2(C)C (stereo not drawn)	3.1%	2.1%
O=C(Nc1ccccc1)/C(=C\c1ccncc1)NC(=O)c1ccccc1	-0.9%	-2.5%
[ClH+][Cu][ClH+].[Cu].[OH2+]c1ccc2ccccc2c1CN1CCCCC1.[OH2+]c1ccc2ccccc2c1CN1CCCCC1	1.4%	-5.0%
O=C(Nc1nnc(SCc2ccc(Cl)cc2)s1)c1ccco1	5.7%	?
CC(C)(C)c1ccc(C(=O)NC(Cc2c[nH]c3ccccc23)C(=O)OCC(=O)c2ccc(Cl)cc2)cc1 (stereo not drawn)	-3.8%	25.1µM*
COc1ccc(-n2nc(C(=O)N3CCN(c4cccc(C)c4)C(C)C3)c3c4ccccc4n(C)c3c2=O)cc1Cl (stereo not drawn)	-1.2%	-7.6%
Cc1ccc(S(=O)(=O)CCC(=O)OCC(=O)Nc2ncc(Cl)cc2Cl)cc1	-18.0%	-15.4%
COc1ccc(-c2nn(-c3ccccc3)cc2C(=O)n2nnc3ccccc32)cc1	-13.5%	15.8µM*
COc1ccc(Oc2nc(Oc3ccc(OC)cc3)nc(Oc3ccc(OC)cc3)n2)cc1	1.6%	3.16µM*
O=c1cc(CN2CCN(c3ccccc3F)CC2)c2cc(O)c(-c3ccccc3)cc2o1	-3.5%	7.94µM*
COC(=O)CNC(=O)Nc1cc(C(=O)NCc2ccc(C)cc2)ccc1N1CCCC1	-4.2%	-11.2%
O=C(NC(=S)Nc1ccccc1N1CCOCC1)c1sc2ccccc2c1Cl	0.7%	10µM*
O=C(NCCCO)Nc1ccc2nc(-c3ccco3)c(-c3ccco3)nc2c1	12.6µM*	7.94µM*
CCCCOC(=O)c1ccc(-c2ccc(/C=N/NC(=S)NCC)o2)cc1	6.8%	25.1µM*
COC(=O)C1CCN(C(c2ccccc2)c2sc3nc(-c4ccco4)nn3c2O)CC1 (stereo not drawn)	-1.6%	8.9%
C#CCSC1=C(C#N)C(c2cccs2)C(C(=O)OCC)=C(C)N1 (stereo not drawn)	-7.4%	20µM*
SMILES	Cruzain inh Det	Cruzain noTriton
Cc1ccc(C(=O)c2sc3nsc(C)c3c2N)cc1	-4.0%	-5.0%
NC(N)=NS(=O)(=O)c1ccc(NC(=S)NC(=O)c2sc3ccccc3c2Cl)cc1	-3.4%	10µM*
CC1=NN(C(N)=S)C(=O)C1N=Nc1ccc(C)cc1C (stereo not drawn)	-17.2%	?
O=C1/C(=C/c2ccccc2)Nc2ccccc21	-4.7%	-11.0%
CCOc1cc2c(C#N)c(N3CCCCC3)nc(N)c2c(N)n1	-9.1%	-11.1%
Cc1ccc2ncc(C(=O)c3ccc(C)c(C)c3)c(S(=O)(=O)c3ccc(F)cc3)c2c1	-6.2%	?
COc1ccc(C)c2sc(N3CCN(C(=O)c4ccco4)CC3)nc12	-4.7%	?
CCC(Sc1nc2nccnc2c(=O)n1Cc1ccc(Cl)cc1)C(=O)NC1CCCCC1 (stereo not drawn)	-0.6%	8.2%
COc1cc(-c2nc(-c3ccc(NC(=O)c4ccc5c(c4)OCO5)cc3)no2)cc(OC)c1OC	-3.2%	?
O=C(COc1ccc(F)cc1)Nc1ccccc1OCc1cc(=O)n2ccccc2n1	4.5%	-12.8%
Cc1cccc(C2=NN(c3ccc(Br)cc3)[C@@H](C(=O)N3CCOC3=O)[C@@H]2c2ccc(Cl)cc2)c1	3.0%	8.91µM*
Cc1cccc(C2=NN(c3ccc(Br)cc3)[C@@H](C(=O)N3CCOC3=O)[C@@H]2c2ccc(F)cc2)c1	-14.2%	17.8µM*
COc1ccc(OC)c(C2C=C(C34CC5CC(CC(C5)C3)C4)NC(=S)N2)c1 (stereo not drawn)	-2.1%	25.1µM*
Cc1ccsc1/C=C1\Oc2cc(OCC(=O)c3ccccc3)ccc2C1=O	-5.3%	12.6µM*
Cc1cccc(NC(=O)Cn2nc(C)c3nn(-c4ccc(Cl)cc4)c(C)c3c2=O)c1C	2.1%	5.2%

Screens (PubChem)
